A selection: hits, their analogues and other compounds. The true share with any hit is near 2.9%.
proKLK7 act – activates the human kallikrein-7 zymogen. purified proKLK7, EDANS-DABCYL substrate fluorescence; 100% is mature enzyme control, 0% vehicle. activation, % at 7 µM. 0.9% of 370,000 active. AID 652039;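 active = activation above the mean of all tested compounds plus 3 SD, computed per campaign excluding outliers beyond control limits, cut at about 13% in these data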
Target sequence (P49862 whole entry, looked up): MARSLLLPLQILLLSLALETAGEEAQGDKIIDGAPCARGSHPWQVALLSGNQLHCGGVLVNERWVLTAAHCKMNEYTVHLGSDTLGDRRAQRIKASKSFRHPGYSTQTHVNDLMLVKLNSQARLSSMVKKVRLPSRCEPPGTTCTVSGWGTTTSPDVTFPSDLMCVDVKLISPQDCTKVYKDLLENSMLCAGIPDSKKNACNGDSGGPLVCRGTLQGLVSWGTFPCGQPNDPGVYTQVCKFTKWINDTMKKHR
SMARCA2 act – SMARCA2 function activation, primary screen; MG213 cells, MMTV-luciferase reporter, dexamethasone, overnight; activation, % at 9.1 µM; AID 652017; 1% of 370,000 active; in the data active = activation above about 7.8%
FXN GAA850 act – frataxin GAA850 promoter activation. activation, % at 6 µM. HEK293 lucGAA850 FXN promoter luciferase reporter, 24 h; percent of 10 µM SAHA response. 0.56% of 360,000 active. AID 540364;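 active = activation above the average of all compounds screened plus 3 SD, cutoff fixed separately per campaign, cut at about 7.5% in these data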
FAS TE block – inhibitors of human fatty acid synthase thioesterase domain; P49327; recombinant FAS-TE, OMFH fluorogenic substrate, fluorescence endpoint; inhibition, % at 15 µM; 0.67% of 360,000 active; AID 602261;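 active = compounds whose normalised, plate-corrected inhibition of enzyme fluorescence in the single-dose primary screen is 50% or more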
FAS-TE inh conf – confirmation of human fatty acid synthase thioesterase inhibitors; shares compounds with FAS TE block; recombinant FAS-TE, OMFH fluorogenic substrate, fluorescence; inhibition, % at 15 µM; 45% of 2,300 active; AID 624325;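 active = compounds inhibiting the enzyme by at least 50% at 15 µM in any one of the replicates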
A number is an active result; i = inactive; nt = no result shown.

SMILES	proKLK7 act	SMARCA2 act	FXN GAA850 act	FAS TE block	FAS-TE inh conf
O=C(NCCc1ccccc1)c1ccc(Sc2ccccc2Cl)c([N+](=O)[O-])c1	i	i	nt	nt	nt
COc1ccc(-c2csc(N3C(=O)C4C5c6ccccc6C(c6ccccc65)C4C3=O)n2)cc1 (stereo unspecified)	i	i	i	63	i
CC[C@]12c3[nH]c4ccccc4c3CCN1C(=O)C(CC(=O)NCCN1CCOCC1)C[C@@H]2C(=O)N1CCN(C(=O)c2ccco2)CC1 (stereo partly specified)	i	i	i	i	nt
O=C(N/N=C\c1ccc(Cl)cc1)C1=NOC2COC3(CCN(c4ccc([N+](=O)[O-])cc4)CC3)OCC12 (stereo unspecified)	i	i	i	68.8	i
COc1ccc(Cl)cc1NC(=O)CN(C)C(=O)c1sc2ccccc2c1Cl	i	i	i	51	i
Cc1ccc(C2NC(c3ccc(C)cc3)C([N+](=O)[O-])C(C)(C)C2[N+](=O)[O-])cc1 (stereo unspecified)	i	i	i	60.5	i
COc1ccc2nc(NC(=O)Nc3cccc4ccccc34)sc2c1	i	i	i	i	nt
Cc1ccc(C(=O)NCCc2cccc(Cl)c2)cc1[N+](=O)[O-]	i	i	i	52	i
O=C(NCc1ccccn1)c1cccc([N+](=O)[O-])c1	i	i	i	i	nt
COCCCNC(=O)CC1C[C@H](C(=O)N2CCOCC2)[C@@]2(CCC3CCCC3)c3[nH]c4ccc(OC)cc4c3CCN2C1=O (stereo partly specified)	i	i	i	52.7	64.1
CCOc1ccccc1NC(=O)c1nc(S(=O)(=O)Cc2ccccc2)ncc1Cl	i	i	i	60.0	58.9
N#Cc1cc(Oc2ccc(Cl)cc2)c(N2CCOCC2)cc1C#N	i	i	i	67.1	29.7
O=C(COC(=O)c1cc([N+](=O)[O-])ccc1N1CCOCC1)Nc1cc(F)ccc1F	i	i	i	85.3	50.8
COc1ccc([C@H]2CC(=O)C=C(c3ccc(C)c([N+](=O)[O-])c3)C2)cc1	i	i	i	76	81
COc1cccc(N2CCN(C(=O)C3CCC(=O)N(C4CCCCCC4)C3)CC2)c1 (stereo unspecified)	i	i	i	i	nt
Cc1cccc(NC(=O)c2nc[nH]c2C(=O)N[C@@H](CCCCNC(=O)OC(C)(C)C)C(=O)OC(C)(C)C)c1	i	i	i	89.8	55.3
CC(C)(C)OC(=O)NCc1ccc(CNC(=O)c2[nH]cnc2C(=O)NC2CCN(C(=O)OC(C)(C)C)CC2)cc1	nt	nt	i	54.0	i
O=C(OCC(=O)c1ccc(Cl)s1)c1cncc(Br)c1	i	i	i	i	nt
CCc1cc2c(=O)oc(-c3ccccc3F)nc2s1	i	i	i	75	60
Cc1ccc(C(=O)CSc2nc(C)cc(C)c2C(N)=O)cc1	i	i	i	i	nt
COc1ccc(CNC(=O)O[C@@H]2C[C@H]3C(=O)N(c4ccccc4)C(=O)[C@H]3[C@@]3(CN(S(=O)(=O)c4ccc(C)cc4)C[C@H]3C)[C@@H]2O)cc1OC	i	i	i	i	nt
CSc1ccccc1-c1cnc2cccnn12	i	i	i	i	nt
CCC(c1nnc(SCC(=O)Nc2ccc(N3CCOCC3)cc2)n1Cc1ccccc1)N(C)C (stereo unspecified)	i	i	i	i	nt
CC1(C)CC(=O)C=C(c2ccc(-c3cccc4c3sc3ccccc34)cc2)C1=O	i	i	i	i	nt
COc1ccccc1NC(=O)COC(=O)c1cc([N+](=O)[O-])ccc1N1CCCC1	i	i	i	69.9	63.0
CC(=O)Nc1ccc(S(=O)(=O)Nc2cccc(-c3csc(C)n3)c2)cc1	i	i	i	i	nt
CC1=C(C(N)=O)C(c2cccs2)n2nc(-c3cccc(Cl)c3)nc2N1 (stereo unspecified)	nt	nt	i	i	nt
Cc1c(-c2ccccc2)oc2c(C(=O)N3CCN(c4ccc([N+](=O)[O-])cc4)CC3)cccc2c1=O	i	i	i	60.2	i
O=C(NCCc1cccc(Cl)c1)c1ccc(Cl)c([N+](=O)[O-])c1	i	i	i	72	50
